Data taken from PubChem BioAssay (Tox21).
Inconclusive results are not listed. The source made the active and inactive calls. Unless noted, calls come from the whole dose curve; as a rule, active = well fitted curve in the direction sought with a large enough effect in the repeat runs; inconclusive = weak or mixed curves; inactive = no such curve, though single readings can be large; an effect the other way counts as inactive or inconclusive.

What was measured:
[1] = A CellTox Green Cytotoxicity Assay to monitor cytotoxicity in HEK293 cells - 32 hour (AID 1224881); note: % is set by controls: 0 for no effect and ±100 for the full control effect; nearly all actives have a fitted effect of over 40% in size
Summary of the method: (§1)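 HEK293 cells premixed with CellTox Green dye were seeded at 600 cells/well and left 5 h at 37 C/5% CO2 before pin transfer of 23 nL compound in DMSO. Fluorescence from dye bound to dead-cell DNA was read during 40 h treatment.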

[2] = A CellTox Green Cytotoxicity Assay to monitor cytotoxicity in HepG2 cells - 0 hour (AID 1224882); note: % is set by controls: 0 for no effect and ±100 for the full control effect; nearly all actives have a fitted effect of over 35% in size
Summary of the method: (§2)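 HepG2 cells were seeded together with the CellTox Green dye at 600 cells/well, left 5 h at 37 C/5% CO2, then given compounds in DMSO. Fluorescence from dye bound to dead-cell DNA was read repeatedly over 40 h of treatment at 37 C.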

[3] = A CellTox Green Cytotoxicity Assay to monitor cytotoxicity in HepG2 cells - 32 hour (AID 1224883); note: % is set by controls: 0 for no effect and ±100 for the full control effect; nearly all actives have a fitted effect of over 50% in size
Summary of the method: as §2

[4] = A CellTox Green Cytotoxicity Assay to monitor cytotoxicity in HEK293 cells - 8 hour (AID 1224884); note: % is set by controls: 0 for no effect and ±100 for the full control effect; nearly all actives have a fitted effect of over 35% in size
Summary of the method: as §1

[5] = qHTS RealTime-Glo MT Cell Viability Assay in HepG2 cells - 16 hour (AID 1224885); note: % is set by controls: 0 for no effect and ±100 for the full control effect; nearly all actives have a fitted effect of over 50% in size
Summary of the method: (§3)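 Tox21 10K library screened in qHTS format on HepG2 cells carrying RealTime-Glo reagents. Compounds were added after a 5 h preincubation, and the luminescent signal from continuous culture was measured repeatedly during 40 h treatment.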

[6] = qHTS RealTime-Glo MT Cell Viability Assay in HEK293 cells - 24 hour (AID 1224886); note: top concentration of the series differs between compounds; % is set by controls: 0 for no effect and ±100 for the full control effect; nearly all actives have a fitted effect of over 50% in size
Summary of the method: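 Luminescence generated by NanoLuc from substrate produced by living HEK293 cells served as the viability signal. Each value reflects the reading at its stated time point during continuous 40 h compound exposure at 37 C.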

[7] = qHTS RealTime-Glo MT Cell Viability Assay in HEK293 cells - 8 hour (AID 1224887); note: top concentration of the series differs between compounds; % is set by controls: 0 for no effect and ±100 for the full control effect; nearly all actives have a fitted effect of over 50% in size
Summary of the method: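 HEK293 cells mixed with RealTime-Glo reagents (NanoLuc plus cell-permeant prosubstrate) at 600 cells/well, preincubated 5 h at 37 C/5% CO2, then given 23 nL compound in DMSO. Nonlytic luminescence from viable cells was read at 0, 8, 16, 24, 32 and 40 h.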

[8] = A CellTox Green Cytotoxicity Assay to monitor cytotoxicity in HEK293 cells - 16 hour (AID 1224888); note: % is set by controls: 0 for no effect and ±100 for the full control effect; nearly all actives have a fitted effect of over 35% in size
Summary of the method: as §1

[9] = qHTS RealTime-Glo MT Cell Viability Assay in HepG2 cells - 0 hour (AID 1224889)
Summary of the method: as §3

[10] = A CellTox Green Cytotoxicity Assay to monitor cytotoxicity in HepG2 cells - 8 hour (AID 1224890); note: % is set by controls: 0 for no effect and ±100 for the full control effect; nearly all actives have a fitted effect of over 45% in size
Summary of the method: as §2

[11] = qHTS assay to identify small molecule antagonists of the estrogen receptor alpha (ER-alpha) signaling pathway using the BG1 cell line in the presence of 0.1 nM 17-beta-estradiol - cell viability counter screen (AID 1259241); note: nearly all actives have a fitted effect of over 40% in size; note: potency is the fitted concentration of half-maximal effect; for activity change, negative = cytotoxicity: % is set by controls: 0 for no effect and ±100 for the full control effect
Summary of the method: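 Cytotoxicity counter-screen: live-cell protease activity measured by fluorescence (30 min reagent step) in the same wells. Cells were VM7Luc4E2 with endogenous ER-alpha and ERE-driven luciferase, treated 22 hr at 37C alongside 0.1 nM 17beta-estradiol final.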

[12] = qHTS assay to identify small molecule antagonists of the androgen receptor (AR) signaling pathway using the MDA cell line in the presence of 0.5 nM R1881 - cell viability counter screen (AID 1259242); note: % is set by controls: 0 for no effect and ±100 for the full control effect; nearly all actives have a fitted effect of over 45% in size
Summary of the method: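 MDA-kb2 cells (human breast carcinoma, stably carrying MMTV-luciferase reporter) were exposed to compounds with 0.5 nM R1881 (final) for 16 hr at 37C, 0% CO2; viability then read as live-cell protease fluorescence (CellTiter-Fluor, 30 min) in the same wells.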

[13] = molecular target: Estrogen receptor (Homo sapiens) (UniProt P03372); experiment: qHTS assay to identify small molecule antagonists of the estrogen receptor alpha (ER-alpha) signaling pathway using the BG1 cell line in the presence of 0.1 nM 17-beta-estradiol (AID 1259244)
Summary of the method: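 VM7Luc4E2 cells (endogenous full-length ER-alpha, stable 4xERE-luciferase) were grown 5 days in phenol red-free medium with charcoal-stripped FBS, then exposed 22 h at 37C to compounds plus 0.1 nM (final) 17beta-estradiol; ONE-Glo luminescence read-out.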

[14] = qHTS assay to identify small molecule HDAC inhibitors (AID 1259364); note: top concentration of the series differs between compounds; % is set by controls: 0 for no effect and ±100 for the full control effect; nearly all actives have a fitted effect of over 45% in size
Summary of the method: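 Wild-type HCT-116 cells were plated overnight, exposed to compounds for 2 h at 37 °C, then given HDAC-Glo class I/II luminogenic reagent for 30 min at room temperature before luminescence was read.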

[15] = qHTS assay to identify small molecule HDAC inhibitors - cell viability counter screen (AID 1259365)
Summary of the method: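 CellTiter-Glo luminescence (30 min, room temperature) reported viability after a 2 h compound exposure at 37 C. Cells: wild-type HCT-116, 1,500 per well, seeded the night before.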

[16] = qHTS assay to identify small molecule agonists of the sonic hedgehog signaling (Shh) pathway - cell viability counter screen (AID 1259366)
Summary of the method: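 Cytotoxicity counter screen: CellTiter-Fluor reagent added after 23 h compound exposure, then 1 h at 37C and fluorescence read. Cells were 3T3 Gli1-Luc, seeded 2,000 per well and dosed 4 h post-plating.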

[17] = qHTS assay to identify small molecule antagonists of the sonic hedgehog signaling (Shh) pathway - cell viability counter screen (AID 1259367); note: % is set by controls: 0 for no effect and ±100 for the full control effect; nearly all actives have a fitted effect of over 55% in size
Summary of the method: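 After a 4 hr settling period, 3T3 Gli1-Luc cells were treated with DMSO-dissolved chemicals and conditioned medium, kept 24 hr at 37C in 5% CO2, and assayed for viability by CellTiter-Fluor fluorescence following 1 hr reagent incubation.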

[18] = qHTS assay to identify small molecule phospholipidosis (PLD) inducers (AID 1259344; active = well fitted curve in the direction sought with a large enough effect; an effect the other way counts as inactive or inconclusive; note: % is set by controls: 0 for no effect and ±100 for the full control effect)
Summary of the method: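 HepG2 cells grown on collagen I take up LipidTOX Red while exposed to compound for 24 h; after fixation they are imaged at 20x and pit metrics are extracted.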

[19] = qHTS assay to identify small molecule agonists of the sonic hedgehog signaling (Shh) pathway (AID 1259368; calls by dose curve; note: series mostly up to about 92 µM; % is set by controls: 0 for no effect and ±100 for the full control effect; nearly all actives have a fitted effect of over 15% in size)
Summary of the method: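 NIH/3T3-derived 3T3Gli1-Luc cells carrying a stably integrated Gli1 response element–firefly luciferase reporter were plated, left 4 hr at 37 C, then given compounds in DMSO for 24 hr. Luminescence was read 30 min after adding luciferase reagent.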

[20] = molecular target: Androgen receptor (Homo sapiens) (UniProt P10275); experiment: qHTS assay to identify small molecule antagonists of the androgen receptor (AR) signaling pathway using the MDA cell line in the presence of 0.5 nM R1881 (AID 1259243)
Summary of the method: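 MDA-kb2 human breast carcinoma cells carrying an MMTV-luciferase reporter (AR- and GR-responsive) were plated, rested 5 hr at 37C, dosed with compounds, then stimulated with 0.5 nM R1881 (final) for 16 hr; luminescence was read after ONE-Glo.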

Sequence of Estrogen receptor (Homo sapiens) (P03372 whole entry, looked up): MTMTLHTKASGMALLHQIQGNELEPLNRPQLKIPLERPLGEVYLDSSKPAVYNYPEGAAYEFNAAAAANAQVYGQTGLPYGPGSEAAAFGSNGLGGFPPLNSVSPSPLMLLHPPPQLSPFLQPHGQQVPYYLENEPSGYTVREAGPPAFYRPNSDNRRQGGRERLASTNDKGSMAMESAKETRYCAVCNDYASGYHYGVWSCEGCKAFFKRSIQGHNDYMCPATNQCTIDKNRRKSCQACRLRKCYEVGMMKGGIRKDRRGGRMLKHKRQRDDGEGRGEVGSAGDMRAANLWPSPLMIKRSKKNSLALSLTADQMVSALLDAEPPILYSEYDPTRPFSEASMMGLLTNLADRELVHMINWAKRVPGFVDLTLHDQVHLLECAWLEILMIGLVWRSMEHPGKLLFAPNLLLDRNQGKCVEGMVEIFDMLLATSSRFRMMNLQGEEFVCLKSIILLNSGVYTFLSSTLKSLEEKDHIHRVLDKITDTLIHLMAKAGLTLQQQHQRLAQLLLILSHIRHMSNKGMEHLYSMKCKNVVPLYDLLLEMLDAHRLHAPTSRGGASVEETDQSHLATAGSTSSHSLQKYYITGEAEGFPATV
Sequence of Androgen receptor (Homo sapiens) (P10275 whole entry, looked up): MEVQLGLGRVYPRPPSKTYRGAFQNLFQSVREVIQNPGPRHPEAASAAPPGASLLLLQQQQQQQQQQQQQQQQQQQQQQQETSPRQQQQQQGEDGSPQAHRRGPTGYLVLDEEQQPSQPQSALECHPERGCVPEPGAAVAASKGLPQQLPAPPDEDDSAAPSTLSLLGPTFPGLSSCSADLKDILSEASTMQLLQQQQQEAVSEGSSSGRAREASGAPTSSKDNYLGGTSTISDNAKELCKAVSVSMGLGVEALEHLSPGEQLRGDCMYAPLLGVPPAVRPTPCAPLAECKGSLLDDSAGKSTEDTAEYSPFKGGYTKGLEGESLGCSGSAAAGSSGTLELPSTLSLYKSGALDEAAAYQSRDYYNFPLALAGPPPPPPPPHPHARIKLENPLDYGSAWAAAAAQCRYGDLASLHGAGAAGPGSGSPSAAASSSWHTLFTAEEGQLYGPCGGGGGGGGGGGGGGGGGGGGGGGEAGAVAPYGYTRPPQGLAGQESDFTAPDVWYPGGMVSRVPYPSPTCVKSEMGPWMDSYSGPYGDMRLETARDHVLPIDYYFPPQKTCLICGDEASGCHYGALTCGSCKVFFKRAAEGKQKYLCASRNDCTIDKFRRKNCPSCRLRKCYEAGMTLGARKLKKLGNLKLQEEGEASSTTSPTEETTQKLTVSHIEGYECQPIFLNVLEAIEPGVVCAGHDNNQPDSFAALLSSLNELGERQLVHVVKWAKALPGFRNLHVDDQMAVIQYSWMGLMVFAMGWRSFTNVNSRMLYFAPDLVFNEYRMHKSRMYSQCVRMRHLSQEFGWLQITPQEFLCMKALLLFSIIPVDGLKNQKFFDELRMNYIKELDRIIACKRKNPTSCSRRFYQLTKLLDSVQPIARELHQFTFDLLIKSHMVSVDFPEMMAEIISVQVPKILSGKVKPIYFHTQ

CC(C)C(=O)OCC(C)(C)C(O)C(C)C (stereo not drawn)
inactive: Potency [1] | Potency [2] | Potency [3] | Potency [4] | outcome [5] | Potency [6] | Potency [7] | Potency [8] | Potency [9] | Potency [10] | Potency [11] | outcome [12] | Potency [13] | Potency [14] | outcome [15] | Potency [16] | Potency [17]

CCC(=O)O[C@]1(C(=O)SCF)[C@H](C)C[C@H]2[C@@H]3C[C@H](F)C4=CC(=O)C=C[C@]4(C)[C@@]3(F)[C@@H](O)C[C@@]21C
inactive: Potency [1] | Potency [2] | Potency [3] | Potency [4] | outcome [5] | Potency [6] | Potency [7] | Potency [8] | Potency [9] | Potency [10] | Potency [11] | outcome [12] | Potency [13] | outcome [18] | Potency [14] | outcome [15] | Potency [16] | Potency [17] | Potency [19]

CO[Si](C)(C)OC
inactive: Potency [1] | Potency [2] | Potency [3] | Potency [4] | outcome [5] | Potency [6] | Potency [7] | Potency [8] | Potency [9] | Potency [10] | Potency [11] | outcome [12] | Potency [13] | Potency [14] | outcome [15] | Potency [16] | Potency [17] | Potency [19]

Cc1nnc(SCC2=C(C(=O)O)N3C(=O)[C@@H](NC(=O)Cn4cnnn4)[C@H]3SC2)s1
inactive: Potency [1] | Potency [2] | Potency [3] | Potency [4] | outcome [5] | Potency [6] | Potency [7] | Potency [8] | Potency [9] | Potency [10] | Potency [11] | outcome [12] | Potency [13] | outcome [18] | Potency [14] | outcome [15] | Potency [16] | Potency [19]

CC(CNC1CCCCC1)OC(=O)c1ccccc1 (stereo not drawn)
inactive: Potency [1] | Potency [2] | Potency [3] | Potency [4] | outcome [5] | Potency [6] | Potency [7] | Potency [8] | Potency [9] | Potency [10] | Potency [11] | outcome [12] | Potency [13] | outcome [18] | Potency [14] | outcome [15] | Potency [16] | Potency [17] | Potency [19]

Cc1cc2c(s1)Nc1ccccc1N=C2N1CCN(C)CC1
active: Potency [11] 13.3 µM
inactive: Potency [1] | Potency [2] | Potency [3] | Potency [4] | outcome [5] | Potency [6] | Potency [7] | Potency [8] | Potency [9] | Potency [10] | outcome [12] | Potency [13] | outcome [18] | Potency [14] | outcome [15] | Potency [19]

CNCCC(Oc1ccccc1OC)c1ccccc1 (stereo not drawn)
inactive: Potency [1] | Potency [2] | Potency [3] | Potency [4] | outcome [5] | Potency [6] | Potency [7] | Potency [8] | Potency [9] | Potency [10] | Potency [11] | outcome [12] | Potency [13] | outcome [18] | Potency [14] | outcome [15] | Potency [16] | Potency [17] | Potency [19]

CCCCN1C[C@H](O)[C@@H](O)[C@H](O)[C@H]1CO
inactive: Potency [1] | Potency [2] | Potency [3] | Potency [4] | outcome [5] | Potency [6] | Potency [7] | Potency [8] | Potency [9] | Potency [10] | Potency [11] | outcome [12] | Potency [13] | outcome [18] | Potency [14] | outcome [15] | Potency [16] | Potency [17]

O=C(O)c1ccccc1Nc1cc(Cl)ccc1C(=O)O
inactive: cytotoxicity increase [1] -11.6% [at 15.8 µM] | cytotoxicity [2] -1.43% [at 15.8 µM] | cytotoxicity increase [3] 20.7% [at 15.8 µM] | cytotoxicity increase [4] -18.6% [at 15.8 µM] | activity change, negative = cytotoxic [5] 0.467% [at 15.8 µM] | activity change, negative = cytotoxicity [6] 7.65% [at 15.8 µM] | activity change, negative = cytotoxicity [7] -4.99% [at 15.8 µM] | activity change [8] -3.78% [at 15.8 µM, active compounds read high] | activity change, negative = cytotoxicity [9] -2.93% [at 15.8 µM] | cytotoxicity increase [10] 7.19% [at 15.8 µM] | activity change, negative = cytotoxicity [11] -25.8% [at 19 µM] | viability change, negative = cytotoxic [12] -0.133% [at 19 µM] | activity change, negative = inhibition [13] -11% [at 19 µM] | PLD induction [18] -4.32% [at 7.66 µM] | activity change, negative = inhibition [14] -1.95% [at 19 µM] | activity change, negative = cytotoxicity [15] -5.17% [at 19 µM] | activity change [19] -0.0136% [at 18.9 µM, active compounds read high]

C=C(C)C(=O)OCCOP(=O)(O)O
inactive: Potency [1] | Potency [2] | Potency [3] | Potency [4] | outcome [5] | Potency [6] | Potency [7] | Potency [8] | Potency [9] | Potency [10] | Potency [11] | outcome [12] | Potency [13] | Potency [14] | outcome [15] | Potency [16] | Potency [17] | Potency [19]

CC(=O)O[C@H]1CC[C@@]2(C)C(=CC[C@@H]3[C@@H]2CC[C@]2(C)C(C(C)=O)=CC[C@@H]32)C1
active: Potency [20] 11.9 µM
inactive: Potency [1] | Potency [2] | Potency [3] | Potency [4] | outcome [5] | Potency [6] | Potency [7] | Potency [8] | Potency [9] | Potency [10] | Potency [11] | outcome [12] | Potency [13] | Potency [14] | outcome [15] | Potency [19]

OCc1ccccc1O
inactive: Potency [1] | Potency [2] | Potency [3] | Potency [4] | outcome [5] | Potency [6] | Potency [7] | Potency [8] | Potency [9] | Potency [10] | Potency [11] | outcome [12] | outcome [18] | Potency [14] | outcome [15] | Potency [16] | Potency [17] | Potency [19]

COC(=O)c1ccc(OC)cc1
inactive: Potency [1] | Potency [2] | Potency [3] | Potency [4] | outcome [5] | Potency [6] | Potency [7] | Potency [8] | Potency [9] | Potency [10] | Potency [11] | outcome [12] | Potency [14] | outcome [15] | Potency [17] | Potency [19]

O=C(O)[C@@H]1CSCN1
inactive: Potency [1] | Potency [2] | Potency [3] | Potency [4] | outcome [5] | Potency [6] | Potency [7] | Potency [8] | Potency [9] | Potency [10] | Potency [11] | outcome [12] | outcome [18] | Potency [14] | outcome [15] | Potency [16] | Potency [17]
